PAFAH1B3 FP inh: PAFAH1B3 enzyme inhibitors, primary screen, biochemical, fluorescence polarization, human; recombinant PAFAH1B3, FP-rhodamine probe; inhibition, % at 3.39 µM; actives 0.28% (n = 340,000);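 active = inhibition above the screen-wide average of all tested compounds plus 3 SD, cut at about 25% in these data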
Target sequence (Q15102 whole entry, looked up): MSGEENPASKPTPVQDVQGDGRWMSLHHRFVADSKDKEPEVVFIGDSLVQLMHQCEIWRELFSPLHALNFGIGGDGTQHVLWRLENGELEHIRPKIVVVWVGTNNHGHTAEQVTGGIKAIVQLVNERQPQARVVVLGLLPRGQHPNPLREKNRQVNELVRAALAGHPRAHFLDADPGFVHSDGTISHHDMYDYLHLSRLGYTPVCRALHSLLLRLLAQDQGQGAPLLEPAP
PAFAH2 inh: PAFAH2 enzyme inhibitors, primary screen, biochemical, fluorescence polarization, human; actives 0.99% (n = 340,000); recombinant PAFAH2, FP-rhodamine activity probe; inhibition, % at 3.39 µM; Platelet-activating factor acetylhydrolase 2, cytoplasmic (Homo sapiens), Q99487;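 active = inhibition above the mean over all tested compounds plus 3 SD, cut at about 30% in these data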;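 note: inhibitors block probe labeling of enzyme so polarization drops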
TCR CD3 inh: inhibitors of human TCR-CD3 interaction, primary screen, biochemical, fluorescence, TAMRA-labeled TCR probe; actives 0.37% (n = 360,000); AID 651800, 2012; inhibition, % at 9.4 µM; T-cell receptor (TCR); in the data active = inhibition above about 19%;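 note: recombinant mutant TCR 2C K166C tagged with TAMRA read by polarization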
PAFAH1B2 inh: PAFAH1B2 enzyme inhibitors, primary screen, biochemical, fluorescence polarization, human. Platelet-activating factor acetylhydrolase IB subunit alpha2 (Homo sapiens), P68402. recombinant PAFAH1B2, FP-rhodamine activity probe. inhibition, % at 3.39 µM. actives 1.2% (n = 340,000);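 active = inhibition above the mean of all tested compounds plus 3 SD, cut at about 24% in these data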
Target sequence (P68402 whole entry, looked up): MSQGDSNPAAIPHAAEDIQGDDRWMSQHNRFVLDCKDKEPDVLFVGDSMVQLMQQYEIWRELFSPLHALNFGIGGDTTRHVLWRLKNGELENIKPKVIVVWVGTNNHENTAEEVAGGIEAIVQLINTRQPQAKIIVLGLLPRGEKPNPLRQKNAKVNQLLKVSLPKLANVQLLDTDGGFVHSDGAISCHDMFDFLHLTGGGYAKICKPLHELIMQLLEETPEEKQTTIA
pPAFAH FP inh: pPAFAH enzyme inhibitors, primary screen, biochemical, fluorescence polarization, human; actives 1.5% (n = 330,000); inhibition, % at 3.39 µM; Platelet-activating factor acetylhydrolase (Homo sapiens), Q13093; recombinant pPAFAH, FP-rhodamine probe fluorescence polarization;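 active = inhibition above the mean inhibition across the screen plus 3 SD, cut at about 25% in these data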;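 note: inhibitors block binding of the rhodamine activity-based probe so polarization drops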
Numbers stand for hits; . = inactive; / = no result shown. Only some compounds are listed: those with a hit (about 2.7% of all), similar ones and a draw of the others.

SMILES | PAFAH1B3 FP inh | PAFAH2 inh | TCR CD3 inh | PAFAH1B2 inh | pPAFAH FP inh
CCOC(=O)c1c(-c2ccccc2)csc1/N=C/C1C(=O)CCCC1=O | . | . | . | . | .
Cc1ccccc1NC(=O)NCCc1ccc(Cl)cc1 | . | . | . | 29 | .
CC(C)(C)c1ccc(C#C[C@@H]2C=C[C@@H](O)[C@@H](COC(=O)NCc3ccccc3)O2)cc1 | / | / | . | / | /
Cc1c(O)ccc(/C(Cc2ccc3ccccc3n2)=N\O)c1O | 53 | . | . | 29 | .
O=S(=O)(Nc1ccccc1)c1ccc(NS(=O)(=O)c2c(F)cccc2F)cc1 | . | . | . | . | 28
Cc1cc(Cl)ccc1NC(=O)COC(=O)CCNS(=O)(=O)c1ccccc1 | . | . | . | . | 33.5
O=C(CN1CCN(S(=O)(=O)c2ccc(Cl)cc2)CC1)NC1CCCC1 | . | . | . | 28.7 | .
CC1CC(NC(=O)C2(C)CC2(Cl)Cl)CC(C)(C)C1 (stereo not given) | . | . | . | 26 | .
CC(C)NC(=O)CC1C(=O)NCCN1CC(c1ccccc1)c1ccccc1 (stereo not given) | . | . | . | . | 29
C=CCOc1ccc(C=NNc2ccc(S(=O)(=O)Nc3ccccc3C(=O)O)cc2[N+](=O)[O-])cc1OC | . | . | . | . | 36.8
C=CCn1c(SCC(=O)O)nnc1-c1cccc(Cl)c1 | . | . | . | . | .
CNC(=O)c1cc(C(=O)c2ccccc2Br)c[nH]1 | . | . | . | . | .
O=C(N[C@H](C(=O)N1CCC[C@H]1C(=O)NCCc1ccccc1Cl)c1ccccc1)c1ccc(Cl)c(Cl)c1 | / | / | . | / | /
COc1cccc(/C=N/NC(=O)CNC(=O)COc2ccccc2)c1O | . | . | . | . | .
CC(=O)NCCNC(=O)Cn1nnc(-c2ccccc2)c1COc1ccc2ccccc2c1 | / | / | . | / | /
Cn1c(=O)n(CCCOc2ccc(Cl)cc2)c2ccccc21 | . | . | . | . | .
CCCNC1(C(N)=O)CCN(Cc2ccccc2)CC1 | . | . | . | . | /
Cc1ccc(NS(=O)(=O)c2ccc3[nH]c(=O)[nH]c3c2)cc1 | . | . | . | . | .
O=C(O)c1ccc(-n2nnnc2SCc2ccccc2Br)cc1 | . | . | . | 27 | .
c1cc(-c2ccsc2)n2ccnc2c1 | / | / | . | / | /
Cc1ccc(-n2cccc2C(=O)NS(=O)(=O)c2ccc(C)cc2)cc1 | . | . | . | 28.1 | .
Cc1cc(NC(=O)CSc2nc3ccccc3c(=O)n2C2CCCC2)no1 | . | . | . | . | 30
O=C(c1cccc(S(=O)(=O)Nc2ccc(F)cc2)c1)N1CCOCC1 | . | . | . | . | 29
Cc1ccc(SCC(=O)NCC(C)C)cc1 | . | . | . | . | .
CC1CN(S(=O)(=O)c2csc(C(=O)Nc3ccccc3)c2)CC(C)O1 (stereo not given) | . | . | . | . | .
SMILES | PAFAH1B3 FP inh | PAFAH2 inh | TCR CD3 inh | PAFAH1B2 inh | pPAFAH FP inh
FC(F)(F)c1cccc(Cc2noc(CN(Cc3ccccn3)CC3CCCO3)n2)c1 (stereo not given) | . | . | . | . | 33
Nc1[nH]c(C(=O)c2ccc(Br)cc2)c(-c2cccc3ccccc23)c1C(=O)NCCc1c[nH]c2ccccc12 | / | / | . | / | /
Cc1cc2n(n1)C(c1ccc(N(C)C)cc1)Nc1ccccc1-2 (stereo not given) | . | . | . | . | 26.5
O=C(/C(=N/N=C/c1ccc(O)c(O)c1)c1ccccc1)c1ccccc1 | . | . | . | . | 29.7
Clc1ccc(SCc2cc(-c3ccccc3)no2)cc1 | . | . | . | 42 | .
Clc1ccc(OCc2cc(-c3ccccc3)no2)c(Cl)c1 | . | . | . | . | .
COc1cc2nc(CN3CCN(S(=O)(=O)c4ccc(Cl)cc4)CC3)[nH]c(=O)c2cc1OC | . | . | . | . | .
CCC(=O)Nc1nc(C)c(-c2csc(Nc3cccc(O)c3)n2)s1 | . | . | . | . | 32
c1ccc(-c2nnc(-c3ccco3)o2)cc1 | . | . | . | . | .
COc1cc(/C=N/N2CCCCC2)cc([N+](=O)[O-])c1O | . | . | . | . | 28
O=C(N[C@@H](Cc1cccnc1)C(=O)N1CCC[C@H]1C(=O)NCc1ccccc1)c1ccccc1 | / | / | . | / | /
CCCNC(=O)C[C@@H]1CC[C@H]2NC[C@H](O)COC[C@@H]2O1 | / | / | . | / | /
COc1ccccc1CNc1ccc(N2CCCCC2)cc1 | . | . | / | . | 27
C/C(N)=C(/C#N)C(=O)COC(=O)CSc1ccccc1 | . | . | . | 26 | .
COc1ccc2c(-c3ccccc3)cc(SCC(N)=O)nc2c1 | . | . | . | . | 33
COc1ccc(C2=CC3=C(Br)C(=O)C(C)(OC(=O)C4CCCC4)C(=O)C3=CO2)cc1 (stereo not given) | . | . | / | . | 25
CCCCC(=O)N(C)c1c(C)nc2ccc(C(=O)N3CCN(c4ccccc4)CC3)cn12 | / | / | . | / | /
CCC(C)c1ccc(C2C3=C(Nc4nc(N)[nH]c(=O)c42)c2ccccc2C3=O)cc1 (stereo not given) | . | . | . | . | 25
CCOc1ccc(NS(=O)(=O)c2ccc(SC)cc2)cc1 | . | . | . | . | 33.7
CCN(C(=O)CCS(=O)(=O)c1cc2c(cc1Cl)NC(=O)CO2)c1ccccc1 | . | . | . | . | .
Cc1cc(C)c(O)c(C(=O)CC2CC(=O)NC(=O)C2)c1 | / | / | . | / | /
NC(=S)Nc1ccc(S(=O)(=O)c2ccc(NC(N)=S)cc2)cc1 | . | . | . | . | .
COc1ccc(-c2noc(CSc3ccccc3)n2)cc1OC | . | . | . | 24 | .
COc1ccc(N2C(=O)c3n[nH]c(C(C)C)c3C2c2ccccc2)cc1 (stereo not given) | / | / | . | / | /
C=CCn1c(=NC(=O)c2cc(-c3cccs3)nc3ccccc23)sc2cc(S(N)(=O)=O)ccc21 | . | . | . | . | .
O=C(Cc1ccc(F)cc1)N1CCOCC1 | . | . | . | . | .
Oc1ccc(N=Cc2cc(Br)c(N3CCOCC3)o2)cc1 | . | . | 32 | . | .
Nc1ccn([C@@H]2O[C@H](C(=O)N[C@H](Cc3ccccc3)C(=O)N3CCN(C(=O)N4CCCCC4)CC3)[C@@H](O)[C@H]2O)c(=O)n1 | / | / | . | / | /
C=CCN1C(=O)c2n[nH]c(C(C)C)c2C1c1ccc(C)cc1 (stereo not given) | / | / | . | / | /

Screening data as filed in PubChem.
